Screens as filed in PubChem BioAssay.
A selection: hits, their analogues and other compounds. The true share with any hit is near 6%.
D1 antagonist: blocks dopamine activation of the human D1 receptor. HEK293 TREx D1 cells, calcium flux, dopamine EC80; hits give low values. activity change, negative = inhibition, % at 10 µM. 360,000 tested, 3.2% active. AID 504652; in the data active = activity change below about -30%
Target sequence (P21728 whole entry, looked up): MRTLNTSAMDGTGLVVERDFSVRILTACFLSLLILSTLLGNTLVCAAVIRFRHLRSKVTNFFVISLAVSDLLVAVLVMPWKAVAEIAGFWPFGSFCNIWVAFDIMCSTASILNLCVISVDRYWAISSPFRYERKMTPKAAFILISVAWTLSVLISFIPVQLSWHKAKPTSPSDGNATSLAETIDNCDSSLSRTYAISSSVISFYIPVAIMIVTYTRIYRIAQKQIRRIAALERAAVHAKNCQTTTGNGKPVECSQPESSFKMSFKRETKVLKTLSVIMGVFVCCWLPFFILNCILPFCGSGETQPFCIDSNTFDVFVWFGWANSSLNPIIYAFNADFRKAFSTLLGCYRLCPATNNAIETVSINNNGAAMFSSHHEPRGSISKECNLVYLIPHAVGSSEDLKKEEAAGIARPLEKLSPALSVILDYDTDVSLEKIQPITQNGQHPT
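Kinetic fluorescence of a calcium dye serves as the read-out. D1-expressing Hek293 Trex cells, induced overnight at 30 C, are exposed to compound for 180 s before an EC80 dopamine addition, then read 180 s further.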
D1 potentiator: potentiators of human D1 dopamine receptor | potentiation, % at 10 µM | HEK293 TREx D1 cells, calcium flux, dopamine EC20 potentiation | 360,000 tested, 0.036% active | P21728; in the data active = potentiation above about 30%
D1 ag: agonists of human D1 dopamine receptor. P21728. HEK293 T-REx D1 cells, calcium flux, agonist mode. activation, % at 2 µM. 360,000 tested, 1% active; in the data active = activation above about 30%
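Tetracycline-induced HEK293 TREx D1 cells, force-coupled to calcium signalling, were dye-loaded with a no-wash calcium kit. Compound was pin-added after a 10 s baseline. Fluorescence was read kinetically at 1 cycle/s for 180 s, with calcium rises flagged as agonism.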
DRD3 antagonist: D3 dopamine receptor (human) antagonism; 360,000 tested, 2.5% active; P35462; D3R cells, DiscoveRx beta-arrestin luminescence, antagonist mode; hits give low values; max response, negative = inhibition, %; in the data active = max response below about -50%; inconclusive = no clear call, values can overlap the other calls
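Cells plated overnight at 1500 cells/well, then exposed to library compounds with dopamine controls for 90 minutes at 37 degrees C. DiscoveRx reagent added for 30–60 minutes at room temperature; luminescence read, quantitative HTS format.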
D3 ag: agonists of human D3 dopamine receptor | P35462 | D3R DiscoveRx beta-arrestin cells, luminescence, 90 min | max activation, % | 410,000 tested, 0.58% active | AID 652048; in the data active = max activation above about 30%
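Agonist mode: compounds and dopamine controls were applied to plated cells for 90 min at 37 degrees C after an overnight attachment at 1500 cells/well. Luminescent read-out followed 30 - 60 minutes at room temperature with DiscoveRx detection reagent.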
Large screens that a line does not name were inactive.

CC(=O)N1c2ccc(S(=O)(=O)NCCC(=O)NC3CCCC(C)C3C)cc2CC1C (centres undefined)	D1 antagonist -39.0
Cc1ccc2[nH]c3c(c2c1)CN(C(=O)CN1CCN(Cc2ccc4c(c2)OCO4)CC1)CC3	D1 antagonist -34.9, D1 ag 42.0
Cc1ccc(S(=O)(=O)N2CCC(C(N)=O)CC2)cc1[N+](=O)[O-]	D1 antagonist -39.1
CC1=C(C(=O)Nc2cccc(C(F)(F)F)c2)C2(CCCCCC2)OC1=O	D1 ag 32 (no result: DRD3 antagonist)
CCc1ccccc1NC(=O)c1ccc2c(c1)nnn2C1CCCC1	D1 antagonist -30.5 (no result: DRD3 antagonist)
Cc1oc(-c2ccc(Cl)cc2)cc1C(=O)NC1CCN(Cc2ccccc2)CC1	DRD3 antagonist -65.1
COc1ccc(C2CC(=O)N(CC(=O)Nc3ccc(C(F)(F)F)cc3)c3ccccc3S2)cc1 (centres undefined)	none (no result: DRD3 antagonist)
COc1ccccc1N1CCN(Cc2ccsc2)CC1	DRD3 antagonist -92
COC(=O)c1sc2cccc(F)c2c1S(=O)(=O)Nc1ccc(N(C)C)cc1	none (no result: DRD3 antagonist)
COc1ccc(CCNC(=O)C(=O)NCC(c2ccco2)S(=O)(=O)c2ccc(F)cc2)cc1 (centres undefined)	none (no result: D1 antagonist, DRD3 antagonist)
CC(Oc1ccc2ccccc2c1)C(=O)NNC(=O)Nc1ccccc1 (centres undefined)	D1 antagonist -37.1
CCC(=O)c1cc(F)ccc1OCC(=O)N1CCN(c2ccc(F)cc2)CC1	D1 antagonist -33.8
COc1ccc(Nc2oc(COc3ccc(Cl)cc3)nc2C#N)cc1	none
O=C(CSc1oc(-c2ccco2)nc1S(=O)(=O)c1ccc(Br)cc1)c1ccc(Cl)cc1	none (no result: DRD3 antagonist)
O=C(NCCN1CCC(n2c(=O)[nH]c3ccccc32)CC1)c1ccc(OC(F)(F)F)cc1	DRD3 antagonist -86 (no result: D1 antagonist, D1 potentiator, D1 ag)
Cc1ccc2nc(-c3ccc(NC(=O)COC(=O)c4ccc(Br)o4)cc3)sc2c1	D1 potentiator 46
CCSc1nnc(NC(=O)c2cccs2)s1	none
CC(C)(C)OC(=O)N1CCC2(CC1)Oc1ccc(F)cc1C(=O)C21CC(c2cccnc2)=NO1 (centres undefined)	D1 antagonist -90.6
CCc1ccc(-n2c(C)nc3cc(C(=O)NCCc4ccccc4)ccc32)cc1	none (no result: DRD3 antagonist)
Fc1ccc(Br)cc1C1C=C(c2ccc(Br)s2)Nc2ncnn21 (centres undefined)	none
COc1ccc(C(=O)CN2C(=O)N(c3cc(C)cc(C)c3)S(=O)(=O)c3ccccc32)cc1	none (no result: DRD3 antagonist)
CC(C)NC(=O)CSc1nnc(C2CC2)n1-c1ccccc1	DRD3 antagonist -51
CCOc1ccccc1NC(=O)CSc1ccc2nc(-c3ccccc3)cn2n1	none (no result: DRD3 antagonist)
N#CC1(NC(=O)COC(=O)/C=C/c2ccc3ccccc3n2)CCCCC1	D1 antagonist -50
Cc1nn(-c2ccccc2)c2[nH]c(=O)c(CNc3ccc4c(c3)OCCO4)cc12	none
O=C(NCCO)N1c2ccccc2Sc2ccccc21	none
O=C(NCc1noc2ccccc12)Nc1ccc(F)cc1F	none (no result: DRD3 antagonist)
Oc1ccc(CN2CCCCC2)nc1-c1ccccc1	DRD3 antagonist -52
O=C(NCc1ccccc1Cl)c1cnc(N2CCCCC2)c2ccccc12	none (no result: DRD3 antagonist)
Cc1cc2oc(C(=O)Nc3ccc(S(=O)(=O)Nc4onc(C)c4C)cc3)cc(=O)c2cc1C	none (no result: DRD3 antagonist)
CCOC(=O)C1=C(C)NC(C)=C(C(=O)OCC)C1C(=O)O	none
Cc1ccc2sc(N(CCN(C)C)C(=O)c3ccc4ccccc4c3)nc2c1C	DRD3 antagonist -73
Cc1ccc(S(=O)(=O)N(CC(O)CN2CCOCC2)c2cc(Cl)ccc2Cl)cc1 (centres undefined)	DRD3 antagonist -54
COc1cc(OC)cc(-c2nc3nc(C)c(CCC(=O)NCCC(C)C)c(C)n3n2)c1	none (no result: DRD3 antagonist)
Cc1cc(Br)ccc1NC(=O)CCS(=O)(=O)c1cccc2nsnc12	none (no result: DRD3 antagonist)
COc1ccc(Nc2nc(N3CCCCC3)c3ccccc3n2)cc1	D1 antagonist -49, DRD3 antagonist inconclusive
Cc1cccc(N2CCN(C(=O)c3cccc(N4CCCC4=O)c3)CC2)c1C	none
COc1ccc(CN(C)CC(=O)Nc2cc3oc4ccccc4c3cc2OC)c(OC)c1	none
COc1ccccc1CC(=O)Nc1cccc(S(=O)(=O)N2CCOCC2)c1	none
COc1ccccc1CNC(=O)CCS(=O)(=O)Cc1ccc(C)cc1	none
COc1ccc(-c2cn3nc(N4CCCC(C(=O)Nc5cc(C)ccc5C)C4)sc3n2)cc1 (centres undefined)	none (no result: DRD3 antagonist)
O=C(NCc1ccco1)c1ccc2c(c1)N(Cc1cccc(Cl)c1)C(=O)c1ccccc1S2=O (centres undefined)	D3 ag 59.2 (no result: DRD3 antagonist)
COc1cccc(NC(=O)CSc2nnc(NC(=O)C3CC3)s2)c1	DRD3 antagonist -57
Cc1nc(-c2cccnc2)sc1C(=O)Nc1cccc(C(F)(F)F)c1	none
O=C1c2cccnc2C(O)N1Cc1ccc(F)cc1 (centres undefined)	DRD3 antagonist -65.5
CC(C)(C)c1ccc(NC(=O)c2ccsc2)cc1	D1 antagonist -31
COc1ccc(CNCCC(c2ccc(OC(C)C)cc2)C(C)C)cc1OC (centres undefined)	D1 ag 35
COc1cc(CN2CCN(C(c3ccccc3)c3ccccc3)CC2)cc(OC)c1OC	D1 antagonist -52.3, DRD3 antagonist -84.6
O=C(Cn1c(=O)c2cc(Cl)ccc2n2nncc12)Nc1ccccc1	none (no result: DRD3 antagonist)
Cc1nn(C)cc1CNC(=O)C1C2CCC(O2)C1C(=O)O (centres undefined)	none (no result: DRD3 antagonist, D3 ag)
CCCCc1oc2ccc(NS(C)(=O)=O)cc2c1C(=O)c1ccc(OCCCN(CCCC)CCCC)cc1	none (no result: D1 antagonist, D1 potentiator, D1 ag, DRD3 antagonist)
CC1C(=O)N2CCCc3cc(S(=O)(=O)N4CCN(c5ccc(F)cc5)CC4)cc1c32 (centres undefined)	D1 antagonist -46
Cc1cccc(C(=O)NC2(C(F)(F)F)N=C(c3ccccc3)N(C3CCCCC3)C2=O)c1 (centres undefined)	none (no result: DRD3 antagonist)
COc1ccccc1N1CCN(Cc2cnc3ccc(Cl)cn23)CC1	DRD3 antagonist -91
Cc1[nH]c(=O)[nH]c(=O)c1C1N2CC3(C(C)C)CN1CC(C(C)C)(C2)C3=O (centres undefined)	none (no result: DRD3 antagonist)
Cc1ccc2c(c1)c1c(n2CC(O)CN2CCCCCC2)CCCC1 (centres undefined)	DRD3 antagonist -68.0
Cc1cc(C)c(NC(=O)Cn2c([N+](=O)[O-])cnc2C)c(C)c1	D1 antagonist -45.5
COc1ccc(/C=N/NC(=O)c2ccc(-n3cnnn3)cc2)cc1	D1 antagonist -64.6
Cc1ccc(-n2cnc3cc(C(=O)NCc4ccccc4Cl)ccc32)c(C)c1	none (no result: DRD3 antagonist)
CC(NC(=O)CCNC(=O)c1ccccc1Cl)c1ccc(-n2ccnc2)cc1 (centres undefined)	DRD3 antagonist -59
CCOc1ccc(-n2c(SC(C)C(=O)OC)nc3c([nH]c4ccccc43)c2=O)cc1 (centres undefined)	none (no result: DRD3 antagonist)
COc1ccc(NC(=O)CSc2nc3ccccc3nc2N2CCCC2)cc1Cl	none
